According to PubChem BioAssay AID1159580 (chemical genetic matrix, 2015):
Values joined by “and” are separate entries in the source; they are usually repeats but may differ in a detail not shown here. Equal values may be shown once. Hit rate of the full screen: of about 5,500 compounds, about 2,000 (36%) were called active. Inconclusive results (about 18%) are left out. No stated cut-off is given here; in the data, active means normalized growth mostly below about 0.91 (no sharp cut-off); inconclusive means no clear call, values can overlap the other calls; inactive means mostly above about 0.92. The list shows a part of the results.

Experiment: chemical genetic growth profiling, strain panel (AID 1159580);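 further: tested at 20 µM; growth read once vehicle control cultures reached saturation at 30 °C; 1 = growth at the plate median or of vehicle wells; lower values mean less growth of the strain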
Conditions: S. cerevisiae deletion strains, growth OD

Measured: normalized growth

NC[C@H]1O[C@H](O[C@H]2C(O[C@@H]3O[C@H](CO)[C@@H](O)[C@H]3O)[C@@H](O)[C@H](N)C[C@@H]2N)[C@H](N)[C@@H](O)[C@@H]1O (some centres not stated)
inactive: locus YAL013W, strain DEP1, active compounds read low 1 | locus YAL021C, strain ccr4, active compounds read low 1.02 | locus YAL026C, strain drs2, active compounds read low 0.998 | locus YAL030W, strain snc1, active compounds read low 0.994 | locus YBL061C, strain skt5, active compounds read low 0.997 | locus YBR009C, strain hhf1, active compounds read low 0.975 | locus YBR021W, strain FUR4, active compounds read low 0.969 | locus YBR023C, strain chs3, active compounds read low 0.995 | locus YBR171W, strain sec66, active compounds read low 0.992 | locus YBR229C, strain ROT2, active compounds read low 0.99 | locus YBR231C, strain swc5, active compounds read low 0.998 | locus YBR279W, strain paf1, active compounds read low 0.999 | locus YCL011C, strain gbp2, active compounds read low 1 | locus YCL016C, strain dcc1, active compounds read low 0.996 | locus YCL029C, strain bik1, active compounds read low 0.987 | locus YCL061C, strain MRC1, active compounds read low 0.989 | locus YCL069W, strain vba3, active compounds read low 0.997 | locus YCR088W, strain abp1, active compounds read low 0.998 | locus YDL005C, strain med2, active compounds read low 1.01 | locus YDL035C, strain GPR1, active compounds read low 1.01 | locus YDL040C, strain nat1, active compounds read low 0.983 | locus YDL074C, strain BRE1, active compounds read low 0.985 | locus YDL101C, strain DUN1, active compounds read low 0.987 | locus YDL134C, strain PPH21, active compounds read low 0.988 | locus YDL185W, strain tfp1, active compounds read low 0.983 | locus YDL192W, strain arf1, active compounds read low 0.996 | locus YDR001C, strain nth1, active compounds read low 0.989 | locus YDR069C, strain doa4, active compounds read low 0.99 | locus YDR101C, strain arx1, active compounds read low 0.972 | locus YDR137W, strain rgp1, active compounds read low 1.02 | locus YDR150W, strain NUM1, active compounds read low 1 | locus YDR159W, strain sac3, active compounds read low 0.982 | locus YDR162C, strain NBP2, active compounds read low 1 | locus YDR195W, strain ref2 0.939 | locus YDR297W, strain sur2, active compounds read low 0.99 | locus YDR318W, strain mcm21, active compounds read low 0.996 | locus YDR334W, strain swr1, active compounds read low 0.997 | locus YDR335W, strain msn5, active compounds read low 0.994 | locus YDR388W, active compounds read low 0.992 | locus YDR392W, strain spt3, active compounds read low 0.918 | locus YDR502C, strain sam2, active compounds read low 0.998 | locus YEL003W, strain gim4, active compounds read low 1 | locus YEL037C, strain rad23, active compounds read low 0.995 | locus YEL061C, strain CIN8 (second series), active compounds read low 0.991 | locus YEL061C, strain CIN8, active compounds read low 0.999 | locus YER015W, strain faa2, active compounds read low 0.998 | locus YER016W, strain bim1, active compounds read low 0.993 | locus YER110C, active compounds read low 0.993 | locus YER111C, strain swi4, active compounds read low 0.977 | locus YER155C, strain BEM2 (second series), active compounds read low 0.974 | locus YER155C, strain BEM2, active compounds read low 0.957 | locus YER167W, strain BCK2, active compounds read low 1 | locus YFR010W, strain ubp6, active compounds read low 0.999 | locus YGL078C, strain dbp3, active compounds read low 0.988 | locus YGL086W, strain mad1, active compounds read low 0.994 | locus YGL167C, strain pmr1, active compounds read low 0.992 | locus YGL173C, strain kem1, active compounds read low 1 | locus YGL227W, strain vid30, active compounds read low 0.989 | locus YGL240W, strain doc1, active compounds read low 0.991 | locus YGL248W, strain PDE1, active compounds read low 0.994 | locus YGL253W, strain hxk2, active compounds read low 0.985 | locus YGR078C, strain PAC10, active compounds read low 0.994 | locus YGR135W, strain pre9, active compounds read low 0.985 | locus YGR229C, strain SMI1, active compounds read low 1.03 | locus YGR252W, strain gcn5, active compounds read low 1.08 | locus YHR013C, strain ard1, active compounds read low 0.976 | locus YHR027C, strain rpn1, active compounds read low 1 | locus YHR030C, strain SLT2, active compounds read low 0.994 and 0.986 | locus YHR079C, strain IRE1 (second series), active compounds read low 0.983 | locus YHR079C, strain IRE1, active compounds read low 0.993 | locus YHR094C, strain hxt1, active compounds read low 0.99 | locus YHR129C, strain ARP1, active compounds read low 0.986 | locus YHR142W, strain chs7, active compounds read low 1.01 | locus YHR200W, strain rpn10, active compounds read low 0.989 | locus YIL066C, strain RNR3, active compounds read low 0.991 | locus YIL073C, strain SPO22, active compounds read low 1.01 | locus YIL125W, strain kgd1, active compounds read low 1 | locus YIR030C, strain dcg1, active compounds read low 0.988 | locus YJL092W, strain hpr5, active compounds read low 0.994 | locus YJL095W, strain BCK1 (second series), active compounds read low 0.995 | locus YJL095W, strain BCK1, active compounds read low 0.984 and 1.02 | locus YJL115W, strain asf1, active compounds read low 0.995 | locus YJL129C, strain trk1, active compounds read low 1 | locus YJL134W, strain LCB3, active compounds read low 0.992 | locus YJL154C, strain vps35, active compounds read low 0.986 | locus YJL164C, strain tpk1, active compounds read low 1 | locus YJL166W, strain qcr8, active compounds read low 1.01 | locus YJL168C, strain set2, active compounds read low 0.986 | locus YJL187C, strain SWE1 (second series), active compounds read low 0.991 | locus YJL187C, strain SWE1, active compounds read low 0.997 | locus YJR043C, strain POL32, active compounds read low 0.994 | locus YJR066W, strain TOR1, active compounds read low 0.93
